“And” between values parts separate entries of the source, which are not always exact repeats. Identical values can stand only once. Among all 5,500 compounds or so, about 2,000 (36%) were called active. Not shown: some 18% with an inconclusive outcome. The list shows a part of the results. A number with no mark means an inactive call. No stated cut-off is given here; in the data, active means normalized growth mostly below about 0.91 (no sharp cut-off); inconclusive means no clear call, values can overlap the other calls; inactive means mostly above about 0.92.
Assay: chemical genetic growth profiling, strain panel (AID 1159580);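 further: tested at 20 µM; growth read once vehicle control cultures reached saturation at 30 °C; 1 = growth at the plate median or of vehicle wells; lower values mean less growth of the strain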
Conditions: S. cerevisiae deletion strains, growth OD

CCOc1ccc(C(=O)c2ccc(O)c(O)c2O)cc1
normalized growth (locus YAL021C, strain ccr4, active compounds read low): 0.754 (active)
normalized growth (locus YAL026C, strain drs2, active compounds read low): 0.844 (active)
normalized growth (locus YAL030W, strain snc1, active compounds read low): 0.936
normalized growth (locus YBL061C, strain skt5, active compounds read low): 0.898 (active)
normalized growth (locus YBR009C, strain hhf1, active compounds read low): 0.926
normalized growth (locus YBR021W, strain FUR4, active compounds read low): 0.926
normalized growth (locus YBR023C, strain chs3, active compounds read low): 0.84 (active)
normalized growth (locus YBR171W, strain sec66, active compounds read low): 0.899
normalized growth (locus YBR229C, strain ROT2, active compounds read low): 0.979
normalized growth (locus YBR231C, strain swc5, active compounds read low): 0.829 (active)
normalized growth (locus YBR279W, strain paf1, active compounds read low): 0.927 (active)
normalized growth (locus YCL011C, strain gbp2, active compounds read low): 0.945
normalized growth (locus YCL016C, strain dcc1, active compounds read low): 0.919
normalized growth (locus YCL029C, strain bik1, active compounds read low): 0.857 (active)
normalized growth (locus YCL061C, strain MRC1, active compounds read low): 0.908 (active)
normalized growth (locus YCL069W, strain vba3, active compounds read low): 0.96
normalized growth (locus YCR088W, strain abp1, active compounds read low): 0.949
normalized growth (locus YDL005C, strain med2, active compounds read low): 0.973
normalized growth (locus YDL035C, strain GPR1, active compounds read low): 0.899
normalized growth (locus YDL040C, strain nat1, active compounds read low): 0.971
normalized growth (locus YDL074C, strain BRE1, active compounds read low): 0.741 (active)
normalized growth (locus YDL101C, strain DUN1, active compounds read low): 0.849 (active)
normalized growth (locus YDL134C, strain PPH21, active compounds read low): 0.853 (active)
normalized growth (locus YDL185W, strain tfp1, active compounds read low): 0.845 (active)
normalized growth (locus YDL192W, strain arf1, active compounds read low): 0.868 (active)
normalized growth (locus YDR001C, strain nth1, active compounds read low): 0.963
normalized growth (locus YDR069C, strain doa4, active compounds read low): 0.703 (active)
normalized growth (locus YDR101C, strain arx1, active compounds read low): 0.911 (active)
normalized growth (locus YDR137W, strain rgp1, active compounds read low): 0.701 (active)
normalized growth (locus YDR159W, strain sac3, active compounds read low): 0.924
normalized growth (locus YDR162C, strain NBP2, active compounds read low): 0.823 (active)
normalized growth (locus YDR195W, strain ref2): 1.04
normalized growth (locus YDR297W, strain sur2, active compounds read low): 0.928
normalized growth (locus YDR318W, strain mcm21, active compounds read low): 0.907 (active)
normalized growth (locus YDR334W, strain swr1, active compounds read low): 0.877 (active)
normalized growth (locus YDR335W, strain msn5, active compounds read low): 0.858 (active)
normalized growth (locus YDR388W, active compounds read low): 0.955
normalized growth (locus YDR392W, strain spt3, active compounds read low): 0.87
normalized growth (locus YDR502C, strain sam2, active compounds read low): 0.861 (active)
normalized growth (locus YEL003W, strain gim4, active compounds read low): 0.893 (active)
normalized growth (locus YEL037C, strain rad23, active compounds read low): 0.928
normalized growth (locus YEL061C, strain CIN8 (second series), active compounds read low): 0.958
normalized growth (locus YEL061C, strain CIN8, active compounds read low): 0.901 (active)
normalized growth (locus YER015W, strain faa2, active compounds read low): 0.883 (active)
normalized growth (locus YER016W, strain bim1, active compounds read low): 0.924
normalized growth (locus YER110C, active compounds read low): 0.989
normalized growth (locus YER111C, strain swi4, active compounds read low): 0.72 (active)
normalized growth (locus YER155C, strain BEM2 (second series), active compounds read low): 0.902
normalized growth (locus YER155C, strain BEM2, active compounds read low): 0.991
normalized growth (locus YER167W, strain BCK2, active compounds read low): 0.953
normalized growth (locus YFR010W, strain ubp6, active compounds read low): 0.854 (active)
normalized growth (locus YGL078C, strain dbp3, active compounds read low): 0.965
normalized growth (locus YGL086W, strain mad1, active compounds read low): 0.86 (active)
normalized growth (locus YGL167C, strain pmr1, active compounds read low): 0.917
normalized growth (locus YGL173C, strain kem1, active compounds read low): 0.853 (active)
normalized growth (locus YGL227W, strain vid30, active compounds read low): 0.982
normalized growth (locus YGL240W, strain doc1, active compounds read low): 0.955
normalized growth (locus YGL248W, strain PDE1, active compounds read low): 0.837 (active)
normalized growth (locus YGL253W, strain hxk2, active compounds read low): 0.928
normalized growth (locus YGR078C, strain PAC10, active compounds read low): 0.821 (active)
normalized growth (locus YGR135W, strain pre9, active compounds read low): 0.85 (active)
normalized growth (locus YGR252W, strain gcn5, active compounds read low): 0.861
normalized growth (locus YHR013C, strain ard1, active compounds read low): 0.852
normalized growth (locus YHR027C, strain rpn1, active compounds read low): 0.869 (active)
normalized growth (locus YHR030C, strain SLT2, active compounds read low): 0.824 (active)
normalized growth (locus YHR079C, strain IRE1 (second series), active compounds read low): 0.902 (active)
normalized growth (locus YHR079C, strain IRE1, active compounds read low): 0.898
normalized growth (locus YHR094C, strain hxt1, active compounds read low): 0.993
normalized growth (locus YHR129C, strain ARP1, active compounds read low): 0.826 (active)
normalized growth (locus YHR142W, strain chs7, active compounds read low): 0.786 (active)
normalized growth (locus YHR200W, strain rpn10, active compounds read low): 0.886 (active)
normalized growth (locus YIL066C, strain RNR3, active compounds read low): 0.88
normalized growth (locus YIL073C, strain SPO22, active compounds read low): 0.848
normalized growth (locus YIL125W, strain kgd1, active compounds read low): 0.951
normalized growth (locus YIR030C, strain dcg1, active compounds read low): 0.976
normalized growth (locus YJL092W, strain hpr5, active compounds read low): 0.955
normalized growth (locus YJL095W, strain BCK1 (second series), active compounds read low): 0.908 (active)
normalized growth (locus YJL095W, strain BCK1, active compounds read low): 0.784 (active) and 0.833 (active)
normalized growth (locus YJL115W, strain asf1, active compounds read low): 0.966
normalized growth (locus YJL129C, strain trk1, active compounds read low): 0.944
normalized growth (locus YJL134W, strain LCB3, active compounds read low): 0.968
normalized growth (locus YJL154C, strain vps35, active compounds read low): 0.953
normalized growth (locus YJL164C, strain tpk1, active compounds read low): 0.877 (active)
normalized growth (locus YJL166W, strain qcr8, active compounds read low): 0.933
normalized growth (locus YJL168C, strain set2, active compounds read low): 0.963
normalized growth (locus YJL187C, strain SWE1 (second series), active compounds read low): 0.632 (active)
normalized growth (locus YJL187C, strain SWE1, active compounds read low): 0.915 (active)
normalized growth (locus YJR066W, strain TOR1, active compounds read low): 0.812 (active)
normalized growth (locus YJR075W, strain HOC1, active compounds read low): 0.928
normalized growth (locus YKL009W, strain mrt4, active compounds read low): 0.983
normalized growth (locus YKL068W, active compounds read low): 0.97
normalized growth (locus YKL085W, strain MDH1 (second series), active compounds read low): 0.967
normalized growth (locus YKL085W, strain MDH1, active compounds read low): 0.967
normalized growth (locus YKL160W, strain elf1, active compounds read low): 0.9 (active)
normalized growth (locus YKR001C, strain vps1, active compounds read low): 0.916
normalized growth (locus YKR026C, strain gcn3, active compounds read low): 0.941
normalized growth (locus YKR091W, strain srl3, active compounds read low): 0.965
normalized growth (locus YLL001W, strain dnm1, active compounds read low): 0.932
normalized growth (locus YLL026W, active compounds read low): 0.952
normalized growth (locus YLL041C, strain sdh2, active compounds read low): 0.937
normalized growth (locus YLR027C, strain aat2, active compounds read low): 0.947
normalized growth (locus YLR039C, strain RIC1, active compounds read low): 0.777
normalized growth (locus YLR058C, strain SHM2, active compounds read low): 0.631 (active)
normalized growth (locus YLR102C, strain apc9, active compounds read low): 0.995
normalized growth (locus YLR113W, strain HOG1, active compounds read low): 0.903
normalized growth (locus YLR221C, strain rsa3, active compounds read low): 0.887 (active)
normalized growth (locus YLR258W, strain gsy2, active compounds read low): 0.934
normalized growth (locus YLR262C, strain YPT6 (second series), active compounds read low): 0.803 (active)
normalized growth (locus YLR262C, strain YPT6, active compounds read low): 0.896
normalized growth (locus YLR268W, strain sec22, active compounds read low): 0.84 (active)
normalized growth (locus YLR320W, strain mms22, active compounds read low): 0.88
normalized growth (locus YLR330W, strain CHS5, active compounds read low): 0.884 (active)
normalized growth (locus YLR342W, strain FKS1, active compounds read low): 0.891 (active)
normalized growth (locus YLR357W, strain rsc2, active compounds read low): 0.691 (active)
normalized growth (locus YLR370C, strain arc18, active compounds read low): 0.95
normalized growth (locus YLR371W, strain rom2, active compounds read low): 0.776 (active)
normalized growth (locus YLR384C, strain iki3, active compounds read low): 0.936
normalized growth (locus YLR418C, strain cdc73, active compounds read low): 0.715 (active)
normalized growth (locus YML016C, strain PPZ1, active compounds read low): 0.83 (active)
normalized growth (locus YML032C, strain rad52, active compounds read low): 0.994
normalized growth (locus YML120C, strain ndi1, active compounds read low): 0.928
normalized growth (locus YML124C, strain tub3, active compounds read low): 0.967
normalized growth (locus YMR058W, strain fet3, active compounds read low): 0.384 (active)
normalized growth (locus YMR078C, strain ctf18, active compounds read low): 0.965
normalized growth (locus YMR125W, strain sto1, active compounds read low): 0.958
normalized growth (locus YMR129W, active compounds read low): 0.963
normalized growth (locus YMR205C, strain PFK2, active compounds read low): 0.825 (active)
normalized growth (locus YMR223W, strain ubp8, active compounds read low): 0.874 (active)
normalized growth (locus YMR231W, strain pep5, active compounds read low): 0.9 (active)
normalized growth (locus YMR263W, strain SAP30, active compounds read low): 0.884 (active)
normalized growth (locus YMR307W, strain GAS1, active compounds read low): 0.787
normalized growth (locus YNL067W, strain RPL9B, active compounds read low): 0.869
normalized growth (locus YNL071W, strain lat1, active compounds read low): 0.963
normalized growth (locus YNL153C, strain GIM3, active compounds read low): 0.853 (active)
normalized growth (locus YNL183C, strain NPR1, active compounds read low): 0.852
normalized growth (locus YNL209W, strain ssb2, active compounds read low): 0.76 (active)
normalized growth (locus YNL233W, strain BNI4, active compounds read low): 0.866 (active)
normalized growth (locus YNL248C, strain rpa49, active compounds read low): 0.98
normalized growth (locus YNL250W, strain rad50, active compounds read low): 0.981
normalized growth (locus YNL271C, strain bni1, active compounds read low): 0.911 (active)
normalized growth (locus YNL298W, strain CLA4, active compounds read low): 0.941
normalized growth (locus YNL307C, strain MCK1, active compounds read low): 0.951
normalized growth (locus YNL322C, strain KRE1 (second series), active compounds read low): 0.943
normalized growth (locus YNL322C, strain KRE1, active compounds read low): 0.821 (active)
normalized growth (locus YNR049C, strain mso1, active compounds read low): 0.954
normalized growth (locus YNR052C, strain pop2, active compounds read low): 0.792 (active)
normalized growth (locus YOL006C, strain TOP1, active compounds read low): 0.656
normalized growth (locus YOL012C, strain htz1): 0.425
normalized growth (locus YOL147C, strain pex11, active compounds read low): 0.84 (active)
normalized growth (locus YOR001W, strain rrp6, active compounds read low): 0.867 (active)
normalized growth (locus YOR061W, strain CKA2, active compounds read low): 0.852 (active)
normalized growth (locus YOR069W, strain VPS5, active compounds read low): 0.88 (active)
normalized growth (locus YOR070C, strain gyp1, active compounds read low): 0.941
normalized growth (locus YOR080W, strain dia2, active compounds read low): 0.954
normalized growth (locus YOR083W, strain WHI5, active compounds read low): 0.887 (active)
normalized growth (locus YOR106W, strain vam3, active compounds read low): 0.711 (active)
normalized growth (locus YOR136W, strain idh2, active compounds read low): 0.962
normalized growth (locus YOR144C, strain elg1, active compounds read low): 0.867 (active)
normalized growth (locus YOR184W, strain ser1, active compounds read low): 0.882
normalized growth (locus YOR231W, strain MKK1, active compounds read low): 0.931
normalized growth (locus YOR265W, strain rbl2, active compounds read low): 0.913 (active)
normalized growth (locus YOR270C, strain vph1, active compounds read low): 0.81
normalized growth (locus YOR290C, strain snf2, active compounds read low): 0.67 (active)
normalized growth (locus YOR316C, strain cot1, active compounds read low): 0.983
normalized growth (locus YPL051W, strain arl3, active compounds read low): 0.807 (active)
normalized growth (locus YPL055C, strain LGE1, active compounds read low): 0.841
normalized growth (locus YPL078C, strain atp4, active compounds read low): 0.885 (active)
normalized growth (locus YPL106C, strain sse1, active compounds read low): 0.839 (active)
normalized growth (locus YPL240C, strain hsp82, active compounds read low): 0.949
normalized growth (locus YPL241C, strain CIN2, active compounds read low): 0.969
normalized growth (locus YPL256C, strain CLN2, active compounds read low): 0.984
normalized growth (locus YPR119W, strain clb2, active compounds read low): 0.991
normalized growth (locus YPR141C, strain kar3, active compounds read low): 0.964
normalized growth (locus YPR163C, strain tif3, active compounds read low): 0.901 (active)
normalized growth (locus YPR167C, strain met16, active compounds read low): 0.897 (active)
normalized growth (strain wtn01, active compounds read low): 0.864 (active)
